Screens deposited in PubChem BioAssay by National Center for Advancing Translational Sciences (NCATS).
DT40 TDP1 CPT – qHTS for Inhibitors of human tyrosyl-DNA phosphodiesterase 1 (TDP1): qHTS in cells in presence of CPT; chicken DT40 Tdp1-/-;hTDP1 cells + 20 nM CPT, ATP luminescence, 48 h; Potency, µM (highest dose often 46.2 µM), for the others: at the top dose activity change, negative = growth inhibition, hits mostly inhibitors; AID 686979, 2013; 420,000 tested, 12% active; also: % is scaled to controls: 0 for no effect and ±100 for the full control effect; nearly all actives have a fitted effect of over 55% in size
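Chicken DT40 Tdp1-/- cells complemented with human TDP1, 400 cells/well, exposed to compounds plus 20 nM camptothecin for at least 48 h at 37 C; viability read as ATP content by CellTiter-Glo luminescence.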
HT1080NT lethal – qHTS for induction of synthetic lethality in tumor cells producing 2HG: qHTS for the HT-1080-NT fibrosarcoma cell line. HT-1080-NT fibrosarcoma viability, CellTiter-Glo ATP luminescence, 48 h. Potency, µM (highest dose often 46.1 µM), inactives show at the top dose activity, negative = less viability, most hits filed as cytotoxic. 360,000 tested, 1.6% active. AID 686970, 2013;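 also: NT is the 2HG producing partner of a matched IDH1 knockdown line; 0% = DMSO-treated cells and -100% = media-only wells without cells; nearly all actives have a fitted effect of over 55% in size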
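Read-out is CellTiter-Glo luminescence after 10 minutes at room temperature, following 48 hours' compound treatment of HT-1080-NT cells (750 cells/well, RPMI, 5% FBS, 37 degrees C).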
DT40 TDP1 no CPT – qHTS for Inhibitors of human tyrosyl-DNA phosphodiesterase 1 (TDP1): qHTS in cells in absence of CPT | DT40 Tdp1-/- hTDP1 cells, no CPT, ATP luminescence, 48 h | Potency, µM (highest dose often 46.2 µM), without a hit: top-dose activity change, negative = growth inhibition, usual class: inhibitors | 420,000 tested, 15% active; also: % is scaled to controls: 0 for no effect and ±100 for the full control effect; nearly all actives have a fitted effect of over 55% in size
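A cellular qHTS used chicken DT40 cells lacking endogenous Tdp1 but carrying stably transfected human TDP1. Compounds were applied without camptothecin, and cell growth kinetics were judged by ATP-dependent luminescence after ≥48 hr.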
HT1080 IDH1KD tx – qHTS for induction of synthetic lethality in tumor cells producing 2HG: qHTS for the HT-1080-IDH1KD cell line; HT-1080 IDH1 knockdown viability, ATP luminescence, 48 h; Potency, µM (top dose mostly 46.1 µM), for inactives: at the top dose activity, negative = toxicity, most hits filed as cytotoxic; 360,000 tested, 2% active; AID 686971, 2013;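 also: 0% = DMSO wells and -100% = cell-free medium wells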
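Using the IDH1-knockdown HT-1080 line run in the same batch and compound series as the NT line, viability after 48 h at 37 °C was determined by CellTiter-Glo luminescence and expressed as % activity.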
TGFb SMAD3 inh – qHTS for Inhibitors of TGF-b. Potency, µM (highest dose often 46.1 µM), for the others: at the top dose activity, negative = inhibition, most hits filed as inhibitors. HepG2 CAGA-GFP TGF-b/SMAD3 reporter, GFP fluorescence, 18 h; TGF-beta stimulated, 500 pg/mL final. AID 588855, 2011. 410,000 tested, 1.2% active; also: % is scaled to controls: 0 for no effect and ±100 for the full control effect; nearly all actives have a fitted effect of over 65% in size
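HEPG2 CAGA-GFP reporter cells (1000/well, DMEM with 1% FBS) received compounds, then recombinant TGF-beta at 500 pg/mL final for 18 hours at 37 degrees C. Per-cell GFP summed per well was normalised to unstimulated and stimulated DMSO controls before curve fitting.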
HepG2 viability – qHTS for Inhibitors of TGF-b: Cytotox Counterscreen | HepG2 CAGA-GFP viability, ATP luminescence, 18 h | AID 588856, 2011 | Potency, µM (titrated, usually from 46.1 µM), inactives show top-dose activity change, negative = cytotoxicity, usual class: cytotoxic | 410,000 tested, 0.76% active
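CellTiter-Glo luminescence gave cytotoxicity after 18 hours at 37 degrees C. The cells were HepG2 CAGA-GFP in 1% FBS DMEM, stimulated with 500 pg/mL TGF-beta after compound addition. %Activity was normalised to no-cell wells (complete cell-killing) and DMSO (no toxicity), and curves were fitted and classified.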
* marks the source's active call; other numbers are inactive results; ? = inconclusive; · = no result given; [ ] = dose if it differs, or a comment. This is a sample that favours compounds with a hit; in the whole collection about 17% have one here. Calls follow the shape of the dose curve; as a rule, active = well fitted curve in the direction sought with a large enough effect; inconclusive = small, poorly fitted or top-dose-only effect, or another doubt; inactive = no such curve, though single readings can be large; an effect the other way counts as inactive or inconclusive. Potency is read from the fitted curve at half-maximal effect.

SMILES	DT40 TDP1 CPT	HT1080NT lethal	DT40 TDP1 no CPT	HT1080 IDH1KD tx	TGFb SMAD3 inh	HepG2 viability
CC(C)(C)n1ncc2c(=O)n(Cc3ccc(OC(F)(F)F)cc3)cnc21	·	·	·	·	-21%	-43%
COc1ccc(Cc2noc(CN3CCN(c4ccc(Cl)cn4)CC3)n2)cc1OC	?	-29%	18µM*	-28%	-25%	-22%
COc1ccc(CCNC(=O)CSc2nc3[nH]ncc3c(=O)[nH]2)cc1OC	1%	15%	13%	0%	-2%	15%
CCOc1cc(CNCc2ccncc2)cc(Cl)c1OC	-23%	-4%	-12%	-5%	6%	13%
O=C(Nc1c(F)cc(F)cc1Br)c1cc(S(=O)(=O)N2CCN(c3ccccn3)CC2)ccc1F	?	-6%	26µM*	-4%	?	-17%
Cn1c(-c2ccsc2)c(-c2cccs2)c2cc(Br)ccc21	?	-1%	?	-3%	?	-8%
O=C(NCc1ccc(Cl)cc1)C1CCCCN1S(=O)(=O)c1ccccc1 (stereo not drawn)	-18%	-14%	?	-8%	-3%	-8%
COCCNC(=O)C1CCC(CNS(=O)(=O)c2ccc3c(c2)CC(C)N3C(=O)C2CC2)CC1 (stereo not drawn)	-6%	7%	-1%	3%	7%	15%
C/C(=N\NC(=O)CCCOc1ccc(Cl)cc1C)c1ccc(C)o1	-5%	0%	?	3%	-3%	-21%
Cc1cc(N(C)Cc2ccccc2)nc(-c2ccccc2)n1	?	-15%	26µM*	?	0%	-2%
Cc1cc(Nc2cccc(Cl)c2)nc(NCc2ccccc2)n1	5.8µM*	?	3.7µM*	?	18µM*	-94%
Cc1cc2nc(CCN(C(=S)NCC3CCCO3)C3CCCC3)[nH]c2cc1C (stereo not drawn)	?	8%	?	4%	?	-83%
Cn1c(=S)c2[nH]c(SCC3CCCO3)nc2n(C)c1=O (stereo not drawn)	1.3µM*	0%	1.2µM*	-8%	?	11µM*
COc1ccccc1OCCn1cc(C(=O)c2cccs2)c2ccccc21	?	·	10µM*	·	?	-28%
COc1ccc(NC(=O)c2ccc(-c3ccc(-c4noc(C)n4)cc3C)cc2)cc1OCCN(C)C	5.2µM*	·	2.6µM*	·	·	·
CC(C)N(c1ccccc1)c1ccc(NC(=O)COC(=O)CCN2C(=O)c3cccc([N+](=O)[O-])c3C2=O)cc1	?	-27%	16µM*	?	?	-42%
Cc1ccc(C=Nc2ccccc2C#N)s1	4%	8%	-3%	7%	-6%	4%
CSc1ccccc1NC(=O)c1cccc(S(=O)(=O)N2CCN(C)CC2)c1	-7%	22%	-3%	0%	-5%	2%
COC(=O)c1ccc2c(=O)[nH]c(CSc3nc(-c4ccc(F)cc4)cs3)nc2c1	-3%	21%	-22%	22%	27%	31%
COc1cc(/C=N/Nc2nc3c(c(=O)n(C)c(=O)n3C)n2Cc2ccccc2)ccc1OC(=O)c1ccco1	5.8µM*	0%	5.2µM*	1%	-2%	-48%
Cc1ccc(Cl)cc1NC(=O)c1oc2c(c1C)-c1[nH]ncc1CC2	?	·	?	·	-18%	-39%
O=c1c(O)c(-c2ccccc2)oc2cc(O)cc(O)c12	?	-5%	30µM*	-5%	?	-34%
CCOC(=O)C1CCCN(C(=O)c2ccc(S(=O)(=O)N3CCCC3)cc2)C1 (stereo not drawn)	-5%	4%	-4%	4%	-8%	0%
NC(c1csc(Nc2ccc(C(=O)NCCCO)cn2)n1)C1CCCCC1 (stereo not drawn)	-44%	-5%	?	?	-15%	-11%
CCC1(CC)CNC(=O)NC1	19%	5%	-3%	8%	8%	16%
SMILES	DT40 TDP1 CPT	HT1080NT lethal	DT40 TDP1 no CPT	HT1080 IDH1KD tx	TGFb SMAD3 inh	HepG2 viability
CCc1ccc(NC(=O)NCC2CCN(c3ccc(OC)cc3)C2)cc1 (stereo not drawn)	9.2µM*	0%	-23%	-11%	-9%	-4%
O=C(CN1CCCC1)OCCCc1ccccc1	-7%	29%	-18%	16%	0%	-2%
O=c1c2sc3nc(N4CCOCC4)c4c(c3c2nnn1Cc1ccccc1)CCCC4	8.2µM*	-2%	?	-1%	-11%	-15%
CCC1=C(OC(=O)c2ccccc2)C(C)(C)C(c2ccccc2)OC1=O (stereo not drawn)	?	17%	23µM*	12%	-4%	16%
CCOC(=O)C1=C(C)NC(=O)NC1c1ccccc1OCc1c(F)cccc1Cl (stereo not drawn)	23µM*	-10%	16µM*	-16%	?	6%
O=C(c1ccoc1)N1CCOc2ccc(CN3CCC(Oc4cccnc4)CC3)cc2C1	3%[9.04 µM]	·	-29%	·	·	·
COc1ccc(CNC(=O)N2CCN(c3ccc(F)cc3)CC2)cc1Cl	?	6%	9.2µM*	-2%	0%	-11%
Cc1ccc(Cl)cc1NC(=O)CCN1C(=O)C2C3CCC(C3)C2C1=O (stereo not drawn)	10%	-2%	3%	-1%	-11%	-3%
COc1ccc(C2(C)NC(=O)N(CC(=O)Nc3ccc(Br)cc3F)C2=O)cc1OC (stereo not drawn)	3%	-18%	-8%	-10%	7%	1%
CCOc1ccc(C(CC(=O)O)NC(=O)Cc2ccc(Cl)cc2)cc1 (stereo not drawn)	16%	1%	4%	-2%	4%	2%
